Several values for one entry are separate records, joined by “and”; a condition that tells them apart may be missing. Identical values can stand only once. Results filed as inconclusive are left out. A call without a number means that no potency is given here. Activity calls are given as the source filed them. Unless noted, the call rests on the fitted dose curve; in most records, active means well fitted curve in the direction sought with a large enough effect; inconclusive means small, poorly fitted or top-dose-only effect, or another doubt; inactive means no such curve, though single readings can be large; an effect the other way counts as inactive or inconclusive.
Legend:
[1] = target: D(1A) dopamine receptor (Homo sapiens) (UniProt P21728); assay: HTS Assay for Allosteric Agonists of the Human D1 Dopamine Receptor: Primary Screen for Antagonists (AID 488983);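 further: calcium flux response to an EC80 dopamine challenge measured with no-wash dye; nearly all actives have a fitted effect of over 65% in size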; further: potency means the concentration at half of the fitted maximal effect
In short: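 Calcium-flux read-out in inducible HEK293 T-REx cells expressing D1, dye-loaded 30–90 min at room temperature. Kinetic reads: 180 s after compound (agonist phase), then 180 s after an EC80 dopamine challenge.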

[2] = Validation screen for small molecules that induce genotoxicity in human embryonic kidney (HEK293T) cells expressing luciferase-tagged ELG1 (AID 493106)
In short: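 ELG1-luciferase reporter readout (ONE-Glo, 30 min, room temperature) after 16 hr compound treatment at 37 °C of HEK293T cells at 2,000 per well. Rising luminescence flags genotoxic stress.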

[3] = target: ATPase family AAA domain-containing protein 5 (Homo sapiens) (UniProt Q96QE3); assay: Validation screen for small molecules that inhibit ELG1-dependent DNA repair in human embryonic kidney (HEK293T) cells expressing luciferase-tagged ELG1 (AID 493107);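 further: series mostly up to about 46 µM; inhibitors lower the ELG1-luciferase luminescence signal; nearly all actives have a fitted effect of over 70% in size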
In short: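 Luciferase read-out, ONE-Glo, 30 min at room temperature, follows 16 h co-exposure at 37 C of compound and the DNA-damaging agent 5-fluorouridine. Cells: HEK293T with ELG1-luciferase fusion, 2,000 per well, DMSO as vehicle.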

[4] = target: Thyrotropin-releasing hormone receptor (Homo sapiens) (UniProt P34981); assay: qHTS for Small Molecule Agonists and Allosteric Enhancers of Human TRH Receptor: Validation Screen for Agonists (AID 493127;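 active means calcium activation more than 3 SD above the typical response in the agonist read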;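 further: intracellular calcium rise by fluo-8 fluorescence before TRH EC20 addition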); conditions: TRH receptor agonist cell assay; at 2 µM; stronger effect = higher value
In short: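 Compound-evoked intracellular calcium release in fluo-8-loaded TRHR cells, read kinetically on FDSS (Ex 480/Em 530, 1 s/cycle) after 23 nL pintool transfer. Agonist phase preceded 10 nM TRH EC20 addition.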

[5] = Nrf2 qHTS screen for inhibitors: Validation (AID 493153; active means well fitted inhibition curve with a large enough effect in the main read-out, with a control signal flat, not every such curve was filed as active); conditions: Potency: luciferase luminescence; viability change: measured here: cytotoxicity max response
In short: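 Concentration-response on A549 ARE_Fluc reporter cells exposed 18-24 h at 37 C, 5% CO2. Cytotoxicity read first by CellTiter-Fluor fluorescence (Ex 405/Em 525), then Nrf2 inhibition by BugLite luminescence after 15 min.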

[6] = qHTS for Inhibitors of Cell Surface uPA Generation: Validation Assay (AID 493164);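 further: RAW 264.7 macrophage cells exposed to compound for 18 h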
In short: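 ATP-Lite luminescence read-out: ATP remains high when uPA activity-dependent LF translocation into the cytoplasm is blocked. RAW 264.7 cells, 18 h compound exposure at 37 C; 7-point titration, 2.45 nM to 38.3 uM final.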

[7] = target: Galactokinase (Homo sapiens) (UniProt P51570); assay: qHTS Validation Assay for Inhibitors of Human Galactokinase (GALK) (AID 493189)
In short: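 Inhibition was measured as remaining ATP, detected by luciferase luminescence after a 1 h room-temperature reaction. Final conditions: 5 nM GALK, 100 uM galactose, 35 uM ATP, pH 8.0 HEPES buffer.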

[8] = Validation screen for small molecules that induce DNA re-replication in SW480 colon adenocarcinoma cells (AID 504364)
In short: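 Image-based DNA content read-out: Hoechst stain 40 min, total nuclear fluorescence intensity (ex 405 nm, em 500-530 nm) after 48 h compound exposure of 250 SW480 cells/well at 37 C, 5% CO2, versus DMSO vehicle.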

[9] = target: ATP-dependent 6-phosphofructokinase (Trypanosoma brucei brucei) (UniProt O15648); assay: qHTS Assay to Find Inhibitors of T. brucei phosphofructokinase: hit validation (AID 492961);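 further: luminescence reports ADP formed as PFK phosphorylates fructose-6-phosphate with ATP; series mostly up to about 51 µM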
In short: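 PFK 1.25 nM, F6P 0.5 mM, ATP 0.1 mM, MgCl2 5 mM, 0.1 M TEA pH 8.0, Tween20 0.01%, BSA 0.1%; 45 min RT. ADP-Glo two-step detection, luminescence. qHTS titration; curve fitting with curve-class categorization.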

Chain of D(1A) dopamine receptor (Homo sapiens) (P21728 whole entry, looked up): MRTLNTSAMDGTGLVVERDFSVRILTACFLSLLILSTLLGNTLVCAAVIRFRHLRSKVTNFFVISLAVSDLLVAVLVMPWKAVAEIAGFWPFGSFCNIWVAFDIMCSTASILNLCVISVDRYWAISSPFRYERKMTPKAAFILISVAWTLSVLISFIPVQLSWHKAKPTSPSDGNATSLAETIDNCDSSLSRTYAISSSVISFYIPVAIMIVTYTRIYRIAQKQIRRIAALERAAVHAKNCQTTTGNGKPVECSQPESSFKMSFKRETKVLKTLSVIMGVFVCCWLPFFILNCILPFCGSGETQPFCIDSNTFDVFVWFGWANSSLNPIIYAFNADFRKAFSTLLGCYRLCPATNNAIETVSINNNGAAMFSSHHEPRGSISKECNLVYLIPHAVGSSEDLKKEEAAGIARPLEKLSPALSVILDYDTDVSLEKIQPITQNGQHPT
Chain of Galactokinase (Homo sapiens) (P51570 whole entry, looked up): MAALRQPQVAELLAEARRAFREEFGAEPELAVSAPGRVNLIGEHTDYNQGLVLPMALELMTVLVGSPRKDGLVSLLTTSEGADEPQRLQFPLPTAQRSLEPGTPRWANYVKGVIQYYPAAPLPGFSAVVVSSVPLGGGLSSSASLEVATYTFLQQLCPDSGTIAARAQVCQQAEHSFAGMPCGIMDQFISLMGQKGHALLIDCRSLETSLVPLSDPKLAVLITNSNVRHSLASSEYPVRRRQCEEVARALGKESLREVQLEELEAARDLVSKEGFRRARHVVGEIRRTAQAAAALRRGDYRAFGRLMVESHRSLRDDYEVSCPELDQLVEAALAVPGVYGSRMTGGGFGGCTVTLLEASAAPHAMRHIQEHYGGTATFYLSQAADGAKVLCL
Chain of Thyrotropin-releasing hormone receptor (Homo sapiens) (P34981 whole entry, looked up): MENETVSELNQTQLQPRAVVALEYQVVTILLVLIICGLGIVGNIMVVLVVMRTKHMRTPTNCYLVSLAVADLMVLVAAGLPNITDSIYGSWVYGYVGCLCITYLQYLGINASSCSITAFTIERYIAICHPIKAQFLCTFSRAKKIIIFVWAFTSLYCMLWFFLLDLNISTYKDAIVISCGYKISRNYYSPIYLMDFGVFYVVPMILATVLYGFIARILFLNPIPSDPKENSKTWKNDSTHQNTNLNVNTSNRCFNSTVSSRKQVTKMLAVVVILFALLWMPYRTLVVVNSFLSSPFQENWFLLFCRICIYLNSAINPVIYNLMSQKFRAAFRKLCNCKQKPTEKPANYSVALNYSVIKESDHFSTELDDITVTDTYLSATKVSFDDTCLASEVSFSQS
Chain of ATPase family AAA domain-containing protein 5 (Homo sapiens) (Q96QE3 whole entry, looked up, the tested form may be a part): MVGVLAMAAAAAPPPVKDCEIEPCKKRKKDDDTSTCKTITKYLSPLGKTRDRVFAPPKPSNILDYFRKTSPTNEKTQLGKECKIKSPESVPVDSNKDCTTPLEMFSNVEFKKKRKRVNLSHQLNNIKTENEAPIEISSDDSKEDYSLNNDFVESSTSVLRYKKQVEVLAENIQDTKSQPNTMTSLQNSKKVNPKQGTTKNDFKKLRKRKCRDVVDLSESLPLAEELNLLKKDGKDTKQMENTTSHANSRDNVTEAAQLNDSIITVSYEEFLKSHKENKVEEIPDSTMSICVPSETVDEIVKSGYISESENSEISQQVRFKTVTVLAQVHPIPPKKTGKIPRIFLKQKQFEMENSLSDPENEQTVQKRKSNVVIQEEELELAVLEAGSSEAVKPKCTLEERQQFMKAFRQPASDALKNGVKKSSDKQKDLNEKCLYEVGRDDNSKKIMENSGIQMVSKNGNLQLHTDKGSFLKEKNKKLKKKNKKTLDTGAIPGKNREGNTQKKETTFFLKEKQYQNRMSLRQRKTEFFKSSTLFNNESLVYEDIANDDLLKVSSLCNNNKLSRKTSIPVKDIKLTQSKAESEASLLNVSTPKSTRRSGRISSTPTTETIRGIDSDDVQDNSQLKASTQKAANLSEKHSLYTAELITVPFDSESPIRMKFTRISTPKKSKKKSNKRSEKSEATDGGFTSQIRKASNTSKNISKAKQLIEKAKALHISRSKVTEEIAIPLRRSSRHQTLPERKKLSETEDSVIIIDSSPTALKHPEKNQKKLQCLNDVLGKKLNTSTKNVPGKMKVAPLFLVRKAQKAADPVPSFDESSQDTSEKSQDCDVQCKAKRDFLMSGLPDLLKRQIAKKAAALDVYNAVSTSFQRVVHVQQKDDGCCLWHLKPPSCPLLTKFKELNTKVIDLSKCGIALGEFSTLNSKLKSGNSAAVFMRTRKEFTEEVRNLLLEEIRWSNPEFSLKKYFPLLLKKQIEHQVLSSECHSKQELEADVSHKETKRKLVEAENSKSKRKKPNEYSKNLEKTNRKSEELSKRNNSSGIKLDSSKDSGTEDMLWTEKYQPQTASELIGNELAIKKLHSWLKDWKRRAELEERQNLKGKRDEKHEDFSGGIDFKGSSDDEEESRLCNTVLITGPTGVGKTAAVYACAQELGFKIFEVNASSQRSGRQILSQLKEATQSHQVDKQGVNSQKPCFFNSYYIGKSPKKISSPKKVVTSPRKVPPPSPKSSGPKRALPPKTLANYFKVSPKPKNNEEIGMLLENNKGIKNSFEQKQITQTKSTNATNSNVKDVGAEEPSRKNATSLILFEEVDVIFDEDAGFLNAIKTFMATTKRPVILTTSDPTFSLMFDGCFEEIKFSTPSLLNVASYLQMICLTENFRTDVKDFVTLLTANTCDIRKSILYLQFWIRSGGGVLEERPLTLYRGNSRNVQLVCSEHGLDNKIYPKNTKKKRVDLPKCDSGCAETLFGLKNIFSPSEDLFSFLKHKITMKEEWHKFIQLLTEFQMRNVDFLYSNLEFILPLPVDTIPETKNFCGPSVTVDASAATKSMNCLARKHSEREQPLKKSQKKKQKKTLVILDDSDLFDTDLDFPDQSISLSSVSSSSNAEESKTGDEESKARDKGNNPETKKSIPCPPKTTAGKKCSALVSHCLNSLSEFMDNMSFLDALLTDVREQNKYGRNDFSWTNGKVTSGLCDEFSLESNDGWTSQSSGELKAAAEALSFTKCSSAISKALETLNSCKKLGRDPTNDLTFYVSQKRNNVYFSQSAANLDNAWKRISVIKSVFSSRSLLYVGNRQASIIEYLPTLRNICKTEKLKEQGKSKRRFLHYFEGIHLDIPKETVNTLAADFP
Chain of ATP-dependent 6-phosphofructokinase (Trypanosoma brucei brucei) (O15648 whole entry, looked up): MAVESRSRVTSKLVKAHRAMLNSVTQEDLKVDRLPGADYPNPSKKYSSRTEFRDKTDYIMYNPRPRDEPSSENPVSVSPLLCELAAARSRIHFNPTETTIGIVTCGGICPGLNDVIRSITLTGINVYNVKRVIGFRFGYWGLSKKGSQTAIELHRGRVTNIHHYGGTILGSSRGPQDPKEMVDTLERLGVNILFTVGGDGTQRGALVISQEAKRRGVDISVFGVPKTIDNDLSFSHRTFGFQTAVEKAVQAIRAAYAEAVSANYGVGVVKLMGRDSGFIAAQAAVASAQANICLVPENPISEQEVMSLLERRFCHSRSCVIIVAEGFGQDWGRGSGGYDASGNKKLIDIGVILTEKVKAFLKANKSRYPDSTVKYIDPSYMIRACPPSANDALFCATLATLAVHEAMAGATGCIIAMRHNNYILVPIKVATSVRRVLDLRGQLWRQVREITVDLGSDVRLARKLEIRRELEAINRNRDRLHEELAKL

## CN(C)CC[C@@H](c1ccc(Cl)cc1)c1ccccn1
[1]
  Potency: inactive
[2]
  Potency: inactive
[3]
  outcome: inactive
[4]
  activation: 1.56% (inactive)
[5]
  Potency: inactive
  viability change: 8.9%
[6]
  outcome: inactive
[7]
  outcome: inactive
[8]
  outcome: inactive

## C#CCN(C)Cc1ccccc1
[1]
  Potency: inactive
[9]
  Potency: inactive
[2]
  Potency: inactive
[3]
  outcome: inactive
[4]
  activation: 0.562% (inactive)
[5]
  Potency: inactive
  viability change: 1.01%
[6]
  outcome: inactive
[7]
  outcome: inactive
[8]
  outcome: inactive

## Nc1ncnc2c1ncn2[C@@H]1O[C@H](CO)[C@@H](O)[C@H]1O
[1]
  Potency: inactive
[9]
  Potency: inactive
[2]
  Potency: inactive
[3]
  outcome: inactive
[5]
  Potency: inactive
  viability change: 4.32%
[6]
  outcome: inactive

## O=C1N=C(O)CN1/N=C/c1ccc(-c2ccc([N+](=O)[O-])cc2)o1
[1]
  Potency: inactive
[2]
  Potency: inactive
[3]
  outcome: inactive
[5]
  Potency: inactive
  viability change: -12.1%
[6]
  outcome: inactive
[7]
  outcome: inactive
[8]
  outcome: inactive

## CNCCCC1c2ccccc2C=Cc2ccccc21
[1]
  Potency: 11.2 µM (active)
[9]
  Potency: inactive
[2]
  Potency: inactive
[3]
  outcome: inactive
[4]
  activation: 7.31% (inactive)
[5]
  Potency: inactive
  viability change: 4.24%
[6]
  outcome: inactive
[7]
  outcome: inactive
[8]
  outcome: inactive

## CC(C)(C)c1onc(OCP(=O)(O)O)c1CC(N)C(=O)O (configuration not stated)
[1]
  Potency: inactive
[2]
  Potency: inactive
[3]
  outcome: inactive
[4]
  activation: 1% (inactive)
[5]
  Potency: inactive
  viability change: 4.09% and -1.93%
[6]
  outcome: inactive
[7]
  outcome: inactive
[8]
  outcome: inactive

## CCN(CC)C(C)CN1c2ccccc2Sc2ccccc21 (configuration not stated)
[1]
  Potency: inactive
[2]
  Potency: inactive
[3]
  outcome: inactive
[5]
  Potency: inactive
  viability change: -0.429%
[6]
  outcome: inactive

## CCCCCCCCCCCCCCCC(=O)NCCO
[1]
  Potency: inactive
[9]
  Potency: inactive
[2]
  Potency: inactive
[3]
  outcome: inactive
[4]
  activation: 1.06% (inactive)
[5]
  Potency: inactive
  viability change: -3.02%
[6]
  outcome: inactive
[7]
  outcome: inactive
[8]
  outcome: inactive

## CC(C)(C(=O)O)c1ccc(C(O)CCCN2CCC(C(O)(c3ccccc3)c3ccccc3)CC2)cc1 (configuration not stated)
[1]
  Potency: inactive
[2]
  Potency: inactive
[3]
  outcome: inactive
[4]
  activation: -0.125% (inactive)
[5]
  Potency: inactive
  viability change: 5.93%
[6]
  outcome: inactive
[8]
  outcome: inactive

From PubChem BioAssay (NCATS)
